From PubChem BioAssay
Unmarked numbers belong to inactive results. Activity calls are given as the source filed them.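 The calls were made as follows: active = thallium flux through the channel raised or lowered by more than 3 SD from vehicle-only wells, actives on both sides; inactive = the rest.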

These compounds were tested on R275C (assay: modulators of BK channel variants, profiling panel, selectivity assay, cell-based, U2OS BacMam, thallium flux, beta subunits (AID 1259406;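 also: initial slope of Thallos dye fluorescence rise after thallium is added; log ratio against the mean of 0.3% DMSO vehicle wells on the same plate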)). Settings: at 30 µM.
`CNCCC(Oc1ccc(C(F)(F)F)cc1)c1ccccc1` (configuration not stated) gave a log fold change Tl+ flux of -0.0214. Compound `COc1ccc(/C=C/C(=O)Nc2ccccc2C(=O)O)cc1OC` has a log fold change Tl+ flux of -0.0585. For `COC(=O)[C@H](c1ccccc1Cl)N1CCc2sccc2C1`, the log fold change Tl+ flux was 0.027. `CC(C)NCC(O)COc1cccc2ccccc12` (configuration not stated) gave a log fold change Tl+ flux of -0.0109. `O=[N+]([O-])c1cccc2cn[nH]c12` gave a log fold change Tl+ flux of -0.025. In the case of `CS(=O)(=O)c1ccc(C2=C(c3ccccc3)C(=O)OC2)cc1`, the log fold change Tl+ flux is reported as -0.068. `Cc1occc(=O)c1O` was tested, and the log fold change Tl+ flux was -0.0195. `CN(C)c1nc(N(C)C)nc(N(C)C)n1` was tested, and the log fold change Tl+ flux was -0.00384. With `COc1ccc(-c2cc(=O)c3c(OC)c(OC)c(OC)c(OC)c3o2)cc1OC` the log fold change Tl+ flux was -0.784 (active). With `C[N+]1(C)CCCC(OC(=O)C(O)(c2ccccc2)c2ccccc2)C1` (configuration not stated) the log fold change Tl+ flux was 0.00512. In the case of `CC1=C(/C=C/C(C)=C/C=C/C(C)=C\C(=O)O)C(C)(C)CCC1`, the log fold change Tl+ flux is reported as -0.0306. For `CCc1ccc(CCOc2ccc(CC3SC(=O)NC3=O)cc2)nc1` (configuration not stated), the log fold change Tl+ flux was -0.057. In the case of `CC(C(=O)O)c1ccc(-c2ccccc2)c(F)c1` (configuration not stated), the log fold change Tl+ flux is reported as -0.0123. With `CC[C@H]1OC(=O)[C@H](C)[C@@H](O[C@H]2C[C@@](C)(OC)[C@@H](O)[C@H](C)O2)[C@H](C)[C@@H](O[C@@H]2O[C@H](C)C[C@H](N(C)C)[C@H]2O)[C@](C)(OC)C[C@@H](C)C(=O)[C@H](C)[C@@H](O)[C@]1(C)O` the log fold change Tl+ flux was -0.104. Compound `C[C@H]1COc2c(N3CCN(C)CC3)c(F)cc3c(=O)c(C(=O)O)cn1c23` has a log fold change Tl+ flux of -0.0297. In the case of `CC(C)NCC(O)COc1ccc(CC(N)=O)cc1` (configuration not stated), the log fold change Tl+ flux is reported as -0.00467. In the case of `Cc1cccc(C)c1NC(=O)C1CCCCN1C` (configuration not stated), the log fold change Tl+ flux is reported as -0.0395. `CCCCC(=O)N(Cc1ccc(-c2ccccc2-c2nn[nH]n2)cc1)[C@H](C(=O)O)C(C)C` showed a log fold change Tl+ flux of -0.0315. For `Nc1ncnc2c1ncn2[C@@H]1O[C@H](CO)[C@@H](O)[C@@H]1O`, the log fold change Tl+ flux was 0.00664.

Each compound was assayed on R275C/beta1 in the same assay as above. Settings: at 30 µM.
For `CNCCC(Oc1ccc(C(F)(F)F)cc1)c1ccccc1` (configuration not stated), the log fold change Tl+ flux was 0.297 (active). Compound `COc1ccc(/C=C/C(=O)Nc2ccccc2C(=O)O)cc1OC` has a log fold change Tl+ flux of -0.0786. Work on `COC(=O)[C@H](c1ccccc1Cl)N1CCc2sccc2C1` yielded a log fold change Tl+ flux of -0.0372. `CC(C)NCC(O)COc1cccc2ccccc12` (configuration not stated) gave a log fold change Tl+ flux of 0.0491. `O=[N+]([O-])c1cccc2cn[nH]c12` gave a log fold change Tl+ flux of -0.0288. Work on `CS(=O)(=O)c1ccc(C2=C(c3ccccc3)C(=O)OC2)cc1` yielded a log fold change Tl+ flux of 0.023. `Cc1occc(=O)c1O` gave a log fold change Tl+ flux of -0.0131. `CN(C)c1nc(N(C)C)nc(N(C)C)n1` was tested, and the log fold change Tl+ flux was -0.054. With `COc1ccc(-c2cc(=O)c3c(OC)c(OC)c(OC)c(OC)c3o2)cc1OC` the log fold change Tl+ flux was -0.176 (active). Work on `C[N+]1(C)CCCC(OC(=O)C(O)(c2ccccc2)c2ccccc2)C1` (configuration not stated) yielded a log fold change Tl+ flux of 0.0318. `CC1=C(/C=C/C(C)=C/C=C/C(C)=C\C(=O)O)C(C)(C)CCC1` gave a log fold change Tl+ flux of -0.0172. Compound `CCc1ccc(CCOc2ccc(CC3SC(=O)NC3=O)cc2)nc1` (configuration not stated) has a log fold change Tl+ flux of -0.028. `CC(C(=O)O)c1ccc(-c2ccccc2)c(F)c1` (configuration not stated) was tested, and the log fold change Tl+ flux was 0.0432. For `CC[C@H]1OC(=O)[C@H](C)[C@@H](O[C@H]2C[C@@](C)(OC)[C@@H](O)[C@H](C)O2)[C@H](C)[C@@H](O[C@@H]2O[C@H](C)C[C@H](N(C)C)[C@H]2O)[C@](C)(OC)C[C@@H](C)C(=O)[C@H](C)[C@@H](O)[C@]1(C)O`, the log fold change Tl+ flux was -0.0277. `C[C@H]1COc2c(N3CCN(C)CC3)c(F)cc3c(=O)c(C(=O)O)cn1c23` showed a log fold change Tl+ flux of 0.0187. Compound `CC(C)NCC(O)COc1ccc(CC(N)=O)cc1` (configuration not stated) has a log fold change Tl+ flux of 0.0259. For `Cc1cccc(C)c1NC(=O)C1CCCCN1C` (configuration not stated), the log fold change Tl+ flux was -0.0108. In the case of `CCCCC(=O)N(Cc1ccc(-c2ccccc2-c2nn[nH]n2)cc1)[C@H](C(=O)O)C(C)C`, the log fold change Tl+ flux is reported as 0.0112. `Nc1ncnc2c1ncn2[C@@H]1O[C@H](CO)[C@@H](O)[C@@H]1O` gave a log fold change Tl+ flux of -0.0305.

These compounds were tested on R275C/beta2Delta in the same assay as above. Settings: at 30 µM.
With `CNCCC(Oc1ccc(C(F)(F)F)cc1)c1ccccc1` (configuration not stated) the log fold change Tl+ flux was 0.0608. `COc1ccc(/C=C/C(=O)Nc2ccccc2C(=O)O)cc1OC` gave a log fold change Tl+ flux of 0.0483. Work on `COC(=O)[C@H](c1ccccc1Cl)N1CCc2sccc2C1` yielded a log fold change Tl+ flux of -0.0599. In the case of `CC(C)NCC(O)COc1cccc2ccccc12` (configuration not stated), the log fold change Tl+ flux is reported as 0.188 (active). For `O=[N+]([O-])c1cccc2cn[nH]c12`, the log fold change Tl+ flux was 0.0285. With `CS(=O)(=O)c1ccc(C2=C(c3ccccc3)C(=O)OC2)cc1` the log fold change Tl+ flux was 0.00437. Compound `Cc1occc(=O)c1O` has a log fold change Tl+ flux of 0.041. `CN(C)c1nc(N(C)C)nc(N(C)C)n1` gave a log fold change Tl+ flux of -0.0096. For `COc1ccc(-c2cc(=O)c3c(OC)c(OC)c(OC)c(OC)c3o2)cc1OC`, the log fold change Tl+ flux was -0.278 (active). Compound `C[N+]1(C)CCCC(OC(=O)C(O)(c2ccccc2)c2ccccc2)C1` (configuration not stated) has a log fold change Tl+ flux of -0.0151. `CC1=C(/C=C/C(C)=C/C=C/C(C)=C\C(=O)O)C(C)(C)CCC1` gave a log fold change Tl+ flux of 0.0302. Compound `CCc1ccc(CCOc2ccc(CC3SC(=O)NC3=O)cc2)nc1` (configuration not stated) has a log fold change Tl+ flux of -0.0196. `CC(C(=O)O)c1ccc(-c2ccccc2)c(F)c1` (configuration not stated) showed a log fold change Tl+ flux of 0.0621. `CC[C@H]1OC(=O)[C@H](C)[C@@H](O[C@H]2C[C@@](C)(OC)[C@@H](O)[C@H](C)O2)[C@H](C)[C@@H](O[C@@H]2O[C@H](C)C[C@H](N(C)C)[C@H]2O)[C@](C)(OC)C[C@@H](C)C(=O)[C@H](C)[C@@H](O)[C@]1(C)O` showed a log fold change Tl+ flux of 0.033. `C[C@H]1COc2c(N3CCN(C)CC3)c(F)cc3c(=O)c(C(=O)O)cn1c23` was tested, and the log fold change Tl+ flux was -0.00628. `CC(C)NCC(O)COc1ccc(CC(N)=O)cc1` (configuration not stated) showed a log fold change Tl+ flux of -0.0455. For `Cc1cccc(C)c1NC(=O)C1CCCCN1C` (configuration not stated), the log fold change Tl+ flux was 0.00999. `CCCCC(=O)N(Cc1ccc(-c2ccccc2-c2nn[nH]n2)cc1)[C@H](C(=O)O)C(C)C` was tested, and the log fold change Tl+ flux was 0.014. In the case of `Nc1ncnc2c1ncn2[C@@H]1O[C@H](CO)[C@@H](O)[C@@H]1O`, the log fold change Tl+ flux is reported as -0.0267.
